Pol eta inh-1: blocks human DNA polymerase eta activity. Q9Y253. recombinant Pol eta, fluorescent DNA replication assay. Potency, µM (top dose mostly 114 µM), for inactives: at the top dose activity change, negative = inhibition, actives largely listed as inhibitors. 1.2% of 390,000 active; note: % is set by controls: 0 for no effect and ±100 for the full control effect
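Pol eta at 10 nM preincubated with compounds 15 min at room temperature; reaction started with fluorescent substrate (50 nM final) and read kinetically at 0 and 10 min.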
WRN inhibitor: inhibitors of human WRN helicase; Potency, µM (highest dose often 114 µM), without a hit: top-dose activity change, negative = inhibition, hits mostly inhibitors; 0.46% of 360,000 active; Q14191; WRN helicase unwinding, fluorescent forked duplex, kinetic; AID 651768; note: % is set by controls: 0 for no effect and ±100 for the full control effect; nearly all actives have a fitted effect of over 55% in size
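WRN at 20 nM final was preincubated with compound for 15 min at room temperature; reaction started with 100 nM forked duplex oligonucleotide carrying fluorophore and quencher plus 2 mM ATP (final). Unwinding followed kinetically by red fluorescence (ex 525/em 598 nm).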
POLI inh: blocks human DNA polymerase iota activity; Q9UNA4; Pol iota fluorescent replication assay, 10 min; Potency, µM (top dose mostly 115 µM), inactives show at the highest dose activity, negative = inhibition, hits mostly inhibitors; 1% of 390,000 active; AID 588590
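Pol iota at 10 nM preincubated 15 min with compounds at room temperature; reaction started with fluorescent substrate, 50 nM final. Fluorescence read kinetically at 0 and 10 min; buffer-only wells as negative control.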
Pol kappa inh-1: blocks human DNA polymerase kappa activity; Potency, µM (series often up to 107 µM), for the others: at the top dose activity, negative = inhibition, hits mostly inhibitors; 0.53% of 400,000 active; purified Pol kappa, fluorescent DNA synthesis assay, 10 min; AID 588579; note: % is set by controls: 0 for no effect and ±100 for the full control effect
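10 nM Pol kappa preincubated 15 min at room temperature with compounds, then reaction started with substrate at 50 nM final. Fluorescence read kinetically at 0 and 10 min; buffer-only wells served as negative control.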
Pol beta inh: inhibitors of human DNA polymerase beta. P06746. Pol beta primer extension/strand displacement, fluorescence kinetic. Potency, µM (highest dose often 114 µM), for the others: top-dose activity change, negative = inhibition, hits mostly inhibitors. 1.3% of 340,000 active. AID 485314; note: % is set by controls: 0 for no effect and ±100 for the full control effect
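Preincubation: enzyme (10 nM) with compound, 15 min, RT. Reaction: substrate added to 50 nM final. Reads: 0 and 10 min. Analysis: normalized, Hill fit.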
FEN1 inh-1: human FEN1 inhibition; Recombinant FEN1 flap cleavage, fluorescence, 15 min; AID 588795; Potency, µM (highest dose often 114 µM), without a hit: top-dose activity change, negative = inhibition, actives largely listed as inhibitors; 0.35% of 390,000 active; note: % is set by controls: 0 for no effect and ±100 for the full control effect; nearly all actives have a fitted effect of over 65% in size
Target sequence (P39748 whole entry, looked up): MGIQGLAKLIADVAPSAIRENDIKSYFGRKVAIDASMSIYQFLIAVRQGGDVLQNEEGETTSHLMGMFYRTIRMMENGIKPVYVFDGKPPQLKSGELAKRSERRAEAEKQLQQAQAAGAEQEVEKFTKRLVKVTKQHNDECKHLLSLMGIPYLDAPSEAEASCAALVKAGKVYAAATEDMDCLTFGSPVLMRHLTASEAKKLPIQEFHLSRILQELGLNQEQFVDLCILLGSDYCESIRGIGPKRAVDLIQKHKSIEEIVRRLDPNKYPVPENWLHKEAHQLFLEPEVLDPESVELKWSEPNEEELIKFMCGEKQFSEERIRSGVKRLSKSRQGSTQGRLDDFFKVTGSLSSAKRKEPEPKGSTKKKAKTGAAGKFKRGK
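Read-out was taken twice, immediately and after 15 min, following addition of 50 nM substrate to 10 nM FEN1 that had sat with test compound for 15 min at room temperature. Curves came from a four-parameter Hill model.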
PGK validate: validation of Trypanosoma brucei phosphoglycerate kinase inhibitors; shares compounds with Pol kappa inh-1; TbPGK coupled GAPDH assay, Kinase-Glo luminescence; Potency, µM (series often up to 57.5 µM), without a hit: top-dose activity change, negative = inhibition, actives largely listed as inhibitors; 79% of 500 active; AID 686980; note: % is set by controls: 0 for no effect and ±100 for the full control effect; nearly all actives have a fitted effect of over 65% in size
POLI cherry-pick: Inhibitors of human DNA polymerase iota, confirmation | AID 720496 | Pol iota primer extension, TAMRA/BHQ fluorescence | 77% of 1,500 active | shares compounds with Pol kappa inh-1 | Potency, µM, hits mostly inhibitors
Pol kappa inh-2: confirmation of human DNA polymerase kappa inhibitors; 76% of 920 active; purified Pol-kappa, fluorescent strand-displacement substrate; AID 720501; shares compounds with Pol eta inh-1; Potency, µM, most hits filed as inhibitors
Pol eta inh-2: confirmation of human DNA polymerase eta inhibitors; shares compounds with Pol eta inh-1; Pol eta primer extension, TAMRA/BHQ fluorescence, 10 min; Potency, µM, usual class: inhibitors; 64% of 2,600 active; AID 720502
FEN1 inh-2: FEN1 inhibition, cherry-pick retest | shares compounds with FEN1 inh-1 | FEN1 flap cleavage, TAMRA/BHQ2 fluorogenic DNA substrate | Potency, µM, actives largely listed as inhibitors | 79% of 880 active | AID 720498; note: nearly all actives have a fitted effect of over 60% in size
Starred values were filed as active, the others as inactive; ? = inconclusive; nt = no result given; [ ] = another dose, or the depositor's remark. Hits are enriched below; roughly 2.4% of the tested compounds scored in any of these assays. Calls come from the whole dose curve; as a rule, active = well fitted curve in the direction sought with a large enough effect; inconclusive = small, poorly fitted or top-dose-only effect, or another doubt; inactive = no such curve, though single readings can be large; an effect the other way counts as inactive or inconclusive. Potency is the fitted concentration of half-maximal effect.

SMILES	Pol eta inh-1	WRN inhibitor	POLI inh	Pol kappa inh-1	Pol beta inh	FEN1 inh-1	POLI cherry-pick	Pol eta inh-2	FEN1 inh-2	others
COc1cccc2c1-c1c(O)cccc1C2=O	-3.4%	-14.4%	?	-18.6%	-26.9%	-21.1%	nt	nt	nt
Cc1cccc(C)c1NC(=O)CN1C(=O)S/C(=C\c2cccn2-c2cccc(C(=O)O)c2)C1=O	22.4µM*	?	?	-26.8%	-108.7%	50.1µM*	37.7*	75.7*	75.7*
O=C(NCc1ccccc1C(F)(F)F)c1cccc2c1C(=O)c1ccc(N3CCC(N4CCCCC4)CC3)cc1S2(=O)=O	?	124.2%	nt	nt	nt	nt	?	60.1*	75.7*
Cc1nnc(NC(=O)c2sc3nc(-c4cccs4)cc(C(F)(F)F)c3c2N)s1	6.31µM*	-34.2%[57.1 µM]	28.2µM*	?	35.5µM*	?	42.3*	67.5*	?
COc1ccc(Cc2nc3ccc(S(=O)(=O)N4CCOCC4)cc3[nH]2)cc1OC	3.4%	-7.9%	9.8%	-11.8%	4.9%	-5.9%	nt	nt	nt
O=C(Nc1ccc(Cl)cn1)c1cnn2c1NC(=C1CC1)C=C2C(F)F	nt	nt	36.0%	5.5%	nt	8.2%	nt	nt	nt
O=C(Nc1ccc(S(=O)(=O)N2CCOCC2)cc1)c1nn(-c2ccc(F)cc2)ccc1=O	-11.7%	2.4%	43.0%	15.6%	5.9%	24.7%	nt	nt	nt
O=c1ccc2c(-c3ccccc3)c3ccc(O)cc3oc-2c1	39.8µM*	15.8µM*	31.6µM*	?	7.94µM*	44.7µM*	33.6*	10.7*	33.8*	Pol kappa inh-2=2.99*
C[C@@H]1O[C@@H](Oc2c(-c3cc(O)c(O)c(O)c3)oc3cc(O)cc(O)c3c2=O)[C@H](O)[C@H](O)[C@H]1O	?	-15.3%	50.1µM*	1.68µM*	?	2.24µM*	?	nt	3.01*
O=C(N/N=C/c1cccnc1)c1cc(O)c(O)c(O)c1	-17.7%	?	?	?	?	3.98µM*	23.8*	nt	6.01*
CCCN(CCC)CCNC(=O)c1cc2c(-c3ccccc3F)nn(C)c2s1	-17.8%	17.4%	12.0%	14.2%	87.4%	-10.6%	nt	nt	nt
O=c1nc2c(O)cccn2c2c1c(=O)[nH]c1ccccc12	?	?	?	?	?	56.2µM*	42.3*	nt	33.8*
COc1cc(O)c(C(C)=O)c(CC(=O)O)c1	3.16µM*	44.7µM*	12.6µM*	12.6µM*	15.8µM*	22.4µM*	16.8*	8.49*	60.1*	PGK validate=8.19µM*
COc1cccc(NS(=O)(=O)c2ccc3c(c2)C2C=CCC2C(c2ccc(C(=O)O)cc2)N3)c1 (stereo not drawn)	3.16µM*	44.7µM*	20µM*	15.8µM*	?	35.5µM*	37.7*	26.9*	30.1*
NC(CSC1(c2ccc(Cl)cc2)c2ccccc2-c2ccccc21)C(=O)O (stereo not drawn)	?	-12.4%[11.6 µM]	?	-8.8%	nt	1.4%	nt	?	nt
N#Cc1c(NC(=O)c2ccccc2)sc2c1CCCCC2	-7.5%	-6.3%	8.0%	-18.1%	10.2%	-1.5%	nt	nt	nt
O=C1C=CC(=O)N1c1ccccc1N1C(=O)C=CC1=O	?	?	39.8µM*	?	nt	?	?	?	?
NC(=S)NN=Cc1ccc(-c2ccc(S(=O)(=O)Nc3ncccn3)cc2)o1	3.16µM*	25.1µM*	?	20µM*	nt	79.4µM*	?	9.53*	23.9*	Pol kappa inh-2=?
COC(=O)CCCC1=CC2=C(c3ccccc3)C(=O)C(C)(OC(=O)C3CCCC3)C(=O)C2=CN1C1CCCC1 (stereo not drawn)	-4.0%	-2.3%	43.6%	-4.6%	5.7%	-10.0%	nt	nt	nt
O=C(Nc1cc([N+](=O)[O-])ccc1O)c1cccc(C(=O)Nc2cc([N+](=O)[O-])ccc2O)c1	?	-19.9%[11.6 µM]	16.5%	-24.8%	-1.4%	?	nt	?	nt
COc1ccc(/C=N/Nc2cc(C)nc3ccc(OC)cc23)c(OC)c1	?	12.6µM*	?	?	31.6µM*	22.4µM*	37.7*	47.8*	19*
O=C(CN1C(=O)N/C(=C\c2cccn2-c2cccc(C(=O)O)c2)C1=O)Nc1ccc(Cl)cc1	nt	nt	nt	nt	nt	nt	59.7*	?	60.1*
CN(C)C1CCc2[nH]c3ccc(NC(=O)c4ccc(F)cc4)cc3c2C1 (stereo not drawn)	nt	nt	nt	7.6%[60.1 µM]	nt	nt	nt	nt	nt
CN(c1ccccc1)c1ccc(/C=C(/CCC(=O)O)c2nc3ccccc3s2)cc1[N+](=O)[O-]	20µM*	?	17.8µM*	31.6µM*	nt	50.1µM*	47.4*	67.5*	67.5*
COc1ccc(Nc2c3c(nc4ccc(NC(=O)c5cc(Cl)ccc5OC)cc24)CCCC3)cc1OC	-7.5%	nt	?	6.6%	?	-3.2%	nt	nt	nt
SMILES	Pol eta inh-1	WRN inhibitor	POLI inh	Pol kappa inh-1	Pol beta inh	FEN1 inh-1	POLI cherry-pick	Pol eta inh-2	FEN1 inh-2	others
Cn1c(SCC(=O)Nc2cccc(C(=O)O)c2)nnc1-c1cc2cc(Br)ccc2o1	?	-7.0%[11.6 µM]	?	-16.5%	?	-13.4%	?	?	nt
CCOc1ccc(CNC(=O)C2CCN(S(=O)(=O)N3CCCCC3)CC2)cc1	-15.3%	nt	32.4%	-6.7%[60.1 µM]	10.8%	-2.0%	nt	nt	nt
Cc1nc(S/C(=C/c2ccc(-c3ccc(C(=O)O)cc3)o2)C(=O)O)n[nH]1	17.8µM*	-18.1%[11.6 µM]	-95.5%	?	35.5µM*	?	42.3*	19*	47.8*
O=C(O)c1cc(O)c2c(c1)C(=O)c1cc(O)cc(O)c1C2=O	8.91µM*	?	?	22.4µM*	7.94µM*	?	21.2*	6.01*	?
CCn1cc(C(=O)O)c(=O)c2cc(F)c(N/N=C/c3ccccc3)cc21	2.51µM*	-31.8%	?	-25.7%	?	?	84.4*	2.69*	37.9*
O=C1c2ccc3c4c(ccc(c24)C(=O)N1NC(=O)C(F)(F)F)CC3	79.4µM*	?	22.4µM*	17.8µM*	-1.4%	56.2µM*	42.3*	16.9*	60.1*
c1cc2ccc3ccc(CN4CCOCC4)c4ccc(c1)c2c34	-11.0%	2.1%	9.6%	-4.7%	29.3%	-25.3%	nt	nt	nt

Source: PubChem BioAssay (National Center for Advancing Translational Sciences (NCATS))
